For 19 compounds, outcome and AC50 results are on record in PubChem BioAssay (EPA / NIEHS).

Experiment [1] deals with Retinoic acid receptor alpha (Homo sapiens) (UniProt P10276). As to the kind of experiment: NVS_NR_hRAR_Antagonist: NovaScreen (NVS) Nuclear Receptor Binding Assay for human Retinoic Acid Alpha Receptor Antagonism (RAR) (AID 2283358). Put shortly: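 RARalpha antagonism was read by TR-FRET as loss of binding signal versus DMSO, 2 h after chemical addition, in a biochemical format. Single-concentration duplicates (25 uM) were run first, and actives were retested in concentration series.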
Chain of Retinoic acid receptor alpha (Homo sapiens) (P10276 whole entry, looked up): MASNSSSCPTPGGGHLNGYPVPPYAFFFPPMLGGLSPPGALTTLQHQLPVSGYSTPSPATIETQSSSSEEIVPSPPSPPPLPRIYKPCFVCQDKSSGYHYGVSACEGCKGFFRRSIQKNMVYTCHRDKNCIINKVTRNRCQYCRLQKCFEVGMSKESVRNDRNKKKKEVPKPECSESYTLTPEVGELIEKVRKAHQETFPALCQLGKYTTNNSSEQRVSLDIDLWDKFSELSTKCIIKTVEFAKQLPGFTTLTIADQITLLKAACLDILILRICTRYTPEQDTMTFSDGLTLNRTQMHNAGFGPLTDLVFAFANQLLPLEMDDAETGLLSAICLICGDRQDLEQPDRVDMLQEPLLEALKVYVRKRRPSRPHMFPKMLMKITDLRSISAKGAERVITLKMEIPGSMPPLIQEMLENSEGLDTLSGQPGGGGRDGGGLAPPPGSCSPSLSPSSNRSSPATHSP

Experiment [2] shares this target. The experiment is described as follows: NVS_NR_hRARa_Agonist: NovaScreen (NVS) Nuclear Receptor Binding Assay for human Retinoic Acid Alpha Receptor Agonism (RAR) (AID 2283361). The gist of the method: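 Agonist-mode TR-FRET binding format using extracted protein, measured at 2 h post-dosing. Initial duplicate single-point screen at 25 uM preceded concentration series for actives; activity was normalized to DMSO baseline.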

Experiment [3] concerns the target human Thyroid Receptor Alpha (TRa), THRA (gene 7067) (UniProt P10827). The experiment is described as follows: NVS_NR_hTRa_Antagonist: NovaScreen (NVS) Nuclear Receptor Binding Assay for human Thyroid Receptor Alpha Antagonism (TRa) (AID 2283362).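 Also: activity is loss of signal relative to DMSO baseline.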 Put shortly: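 Actives from a duplicate 25 uM single-point screen were retested in concentration series. The cell-free antagonist-format binding assay was read by AlphaLISA chemiluminescence at 1 h, scored as signal loss relative to DMSO.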

The target of experiment [4] is Glucocorticoid receptor (Homo sapiens) (UniProt P04150). As to the kind of experiment: NVS_NR_hGR: NovaScreen (NVS) Nuclear Receptor Binding Assay for human Glucocorticoid Receptor (GR) (AID 2283363).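 As to AC50: activity is loss of specific radioligand binding signal relative to DMSO.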 Put shortly: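 Compounds first tested in duplicate at 25 uM, actives followed up in concentration series. Binding to extracted GR protein measured as competitive radioligand displacement, filter scintillation read 16 h post-dosing, normalised to DMSO.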
Chain of Glucocorticoid receptor (Homo sapiens) (P04150 whole entry, looked up): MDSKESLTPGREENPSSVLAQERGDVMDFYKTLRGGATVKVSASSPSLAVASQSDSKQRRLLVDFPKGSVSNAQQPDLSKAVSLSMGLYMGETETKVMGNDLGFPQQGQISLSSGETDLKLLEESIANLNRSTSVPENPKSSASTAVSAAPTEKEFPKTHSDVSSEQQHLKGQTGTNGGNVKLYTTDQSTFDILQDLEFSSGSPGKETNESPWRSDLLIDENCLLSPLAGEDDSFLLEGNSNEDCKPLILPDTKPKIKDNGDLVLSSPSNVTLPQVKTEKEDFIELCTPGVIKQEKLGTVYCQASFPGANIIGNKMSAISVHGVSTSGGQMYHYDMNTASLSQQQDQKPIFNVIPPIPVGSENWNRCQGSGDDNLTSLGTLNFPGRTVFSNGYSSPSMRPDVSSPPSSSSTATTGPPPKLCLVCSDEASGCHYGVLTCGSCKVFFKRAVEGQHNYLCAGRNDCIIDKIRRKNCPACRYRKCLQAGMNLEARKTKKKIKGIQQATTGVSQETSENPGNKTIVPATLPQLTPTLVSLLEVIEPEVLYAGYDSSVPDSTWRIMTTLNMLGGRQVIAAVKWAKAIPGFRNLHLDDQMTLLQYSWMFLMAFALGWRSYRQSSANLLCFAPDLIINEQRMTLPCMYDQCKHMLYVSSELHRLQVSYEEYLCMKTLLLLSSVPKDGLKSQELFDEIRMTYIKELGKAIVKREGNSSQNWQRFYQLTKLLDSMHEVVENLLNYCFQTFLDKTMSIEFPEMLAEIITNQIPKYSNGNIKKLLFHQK

In experiment [5] the target is rat Androgen Receptor (AR), Ar (gene 24208) (UniProt P15207). The experiment is described as follows: NVS_NR_rAR: NovaScreen (NVS) Nuclear Receptor Binding Assay for rat Androgen Receptor (AR) (AID 2283366). Put shortly:
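Actives from a duplicate single-concentration (25 uM) primary run went on to concentration series. Displacement of radioligand was counted by filtration and scintillation, 18 h post-dose, using prostate extracts from testosterone-pretreated rats, with DMSO as baseline.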

Experiment [6] concerns the target human Adenosine Transporter (Adot), SLC29A1 (gene 2030) (UniProt Q99808). The experiment is described as follows: NVS_TR_hAdoT: NovaScreen (NVS) Transporter Assay for human Adenosine Transporter (Adot) (AID 2283368). The gist of the method: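 Binding displacement on U937 extracted protein, read 1 h post-dose by filtration and scintillation counting. Primary duplicate test at 25 uM, then singleton concentration series with 50 uM top; DMSO baseline.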

Experiment [7] has as its target human Serotonin Transporter (SERT), SLC6A4 (gene 6532) (UniProt P31645). As to the kind of experiment: NVS_TR_hSERT: NovaScreen (NVS) Transporter Assay for human Serotonin Transporter (SERT) (AID 2283372). Put shortly: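 Human platelet membrane preparation; displacement of radioligand from serotonin transporter measured after 1 h by filtration and scintillation counting. Single 25 uM duplicate screen, then concentration series for actives, with DMSO as negative baseline.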

Experiment [8] concerns the target rat Serotonin Transporter (SERT), Slc6a4 (gene 25553) (UniProt P31652). The experiment is described as follows: NVS_TR_rSERT: NovaScreen (NVS) Transporter Assay for rat Serotonin Transporter (SERT) (AID 2283375). Put shortly: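 Radioligand binding with competitive displacement on rat forebrain membrane preparations, counted by filtration and scintillation after 1 h. Primary single-point duplicates at 25 uM; active chemicals followed up in concentration-response. DMSO served as baseline.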

Experiment [9] has as its target Estrogen receptor beta (Homo sapiens) (UniProt Q92731). The experiment is described as follows: OT_ER_ERbERb_0480: Odyssey Thera (OT) 8-hour HEK293T Protein-Complementation Assay for Estrogen Receptor-beta/-beta Homodimer (AID 2283357).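 Also: active means signal gain over DMSO baseline.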 Put shortly: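 ER-beta LBD homodimer PCA stably expressed in HEK293T; 8 h compound exposure, then formaldehyde fixation and Draq5 staining. Gain in nuclear/cytoplasmic fluorescence intensity versus DMSO vehicle, read on laser scanning cytometer.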

Experiment [10] has as its target human Peroxisome Proliferator-activated Receptor alpha (PPARa), PPARA (gene 5465) (UniProt Q07869). As to the kind of experiment: NVS_NR_hPPARa: NovaScreen (NVS) Nuclear Receptor Binding Assay for human Peroxisome Proliferator-activated Receptor alpha (PPARa) (AID 2283359).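 Also: activity means loss of TR-FRET signal versus DMSO baseline.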 Put shortly:
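Loss of TR-FRET binding signal relative to DMSO was measured 1 h after chemical addition to extracted receptor protein. Chemicals were first tested in duplicate at 25 uM, and actives were followed up in concentration series.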

In experiment [11] the target is guinea pig Sigma Receptor, Non-selective Binding, SIGMAR1 (gene 100135589) (UniProt Q60492). As to the kind of experiment: NVS_OR_gSIGMA_NonSelective: NovaScreen (NVS) Nuclear Receptor Binding Assay for guinea pig Sigma Receptor, Non-selective Binding (AID 2283367). The gist of the method: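 Guinea pig brain membrane sigma sites were labelled with a radioligand, and bound radioactivity was counted after filtration 1 h post-dose. Compounds were screened at 25 uM in duplicate, then retested as concentration series when active.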
Chain of guinea pig Sigma Receptor, Non-selective Binding, SIGMAR1 (gene 100135589) (Q60492 whole entry, looked up): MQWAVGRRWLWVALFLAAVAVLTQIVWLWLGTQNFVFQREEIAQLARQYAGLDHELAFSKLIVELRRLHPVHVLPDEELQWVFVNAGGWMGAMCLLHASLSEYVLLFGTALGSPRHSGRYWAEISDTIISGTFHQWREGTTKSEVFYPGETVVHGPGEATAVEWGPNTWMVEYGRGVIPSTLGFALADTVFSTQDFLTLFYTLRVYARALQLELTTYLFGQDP

Experiment [12] concerns guinea pig Dopamine Transporter (DAT), gene 100714898. As to the kind of experiment: NVS_TR_gDAT: NovaScreen (NVS) Transporter Assay for guinea pig Dopamine Transporter (DAT) (AID 2283369).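 Also: active compounds lower bound radioligand signal relative to DMSO.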 The gist of the method: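 Radioligand displacement on membranes from guinea pig striatum, 2 h exposure, bound label counted by filtration and scintillation. Tested at 25 uM in duplicate, then actives in concentration series to 50 uM; DMSO as negative control.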

For experiment [13], the target named is Peroxisome proliferator-activated receptor gamma (Homo sapiens) (UniProt P37231). As to the kind of experiment: NVS_NR_hPPARg: NovaScreen (NVS) Nuclear Receptor Binding Assay for human Peroxisome Proliferator-activated Receptor gamma (PPARg) (AID 2283370). Put shortly:
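Fluorescence polarization readout of ligand binding to extracted human PPARg, measured at 2 h. Duplicate single-point screen at 25 uM, then concentration-series retesting; activity defined as signal loss versus DMSO.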

The test system of experiment [14] is rat Norepinephrine Transporter (NET), gene 83511. The experiment is described as follows: NVS_TR_rNET: NovaScreen (NVS) Transporter Assay for rat Norepinephrine Transporter (NET) (AID 2283373). The gist of the method: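 Competitive radioligand displacement at the rat NET using forebrain membrane preparations, 1 h incubation, filter-based scintillation readout. Primary testing in duplicate at a single 25 uM concentration; confirmed actives retested across concentrations.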

Another experiment addresses PGR (gene 5241) (UniProt P06401). The experiment is described as follows: NVS_NR_hPR: NovaScreen (NVS) Nuclear Receptor Binding Assay for human Progestron Receptor (PR) (AID 2283360).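 Also: active means loss of bound radioligand signal versus DMSO baseline.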 Put shortly: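 Radioligand competition binding on receptor extracted from T47D cells, read by scintillation counting 18 h after dosing. Loss of signal versus DMSO; primary screen in duplicate at 25 uM, actives followed in concentration series.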

For experiment [15], the target named is mouse Estrogen Receptor alpha (Era), Esr1 (gene 13982) (UniProt P19785). The experiment is described as follows: NVS_NR_mERa: NovaScreen (NVS) Nuclear Receptor Binding Assay for mouse Estrogen Receptor alpha (Era) (AID 2283378).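 Also: hit means loss of bound radioligand signal relative to DMSO.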 The gist of the method: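 Filter radiodetection of radioligand displacement from extracted receptor protein, measured 18 h post-dose. Single 25 uM concentration in duplicate initially, with concentration-series follow-up. Binding loss fitted relative to DMSO.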

Experiment [16] has as its target Nuclear receptor subfamily 1 group I member 2 (Homo sapiens) (UniProt O75469). The experiment is described as follows: NVS_NR_hPXR: NovaScreen (NVS) Nuclear Receptor Binding Assay for human Pregnane X Receptor (PXR) (AID 2283365).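 Also: a drop in FRET signal versus DMSO baseline means the compound binds.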 The gist of the method: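 Human PXR binding measured by TR-FRET in a cell-free format, 2 h exposure. Single-concentration duplicates at 25 uM preceded concentration-response retests of actives; endpoint fitted positively relative to DMSO, loss of signal indicating binding.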

Molecules are shown by their SMILES. Results filed as inconclusive are left out. Calls of active or inactive are those of the source. The calls were made as follows: active = hit-call score of the fitted dose curve at least 0.9, where 1 is the maximum; inconclusive = response in the unintended direction; inactive = score below 0.9.

Chain of rat Serotonin Transporter (SERT), Slc6a4 (gene 25553) (P31652 whole entry, looked up): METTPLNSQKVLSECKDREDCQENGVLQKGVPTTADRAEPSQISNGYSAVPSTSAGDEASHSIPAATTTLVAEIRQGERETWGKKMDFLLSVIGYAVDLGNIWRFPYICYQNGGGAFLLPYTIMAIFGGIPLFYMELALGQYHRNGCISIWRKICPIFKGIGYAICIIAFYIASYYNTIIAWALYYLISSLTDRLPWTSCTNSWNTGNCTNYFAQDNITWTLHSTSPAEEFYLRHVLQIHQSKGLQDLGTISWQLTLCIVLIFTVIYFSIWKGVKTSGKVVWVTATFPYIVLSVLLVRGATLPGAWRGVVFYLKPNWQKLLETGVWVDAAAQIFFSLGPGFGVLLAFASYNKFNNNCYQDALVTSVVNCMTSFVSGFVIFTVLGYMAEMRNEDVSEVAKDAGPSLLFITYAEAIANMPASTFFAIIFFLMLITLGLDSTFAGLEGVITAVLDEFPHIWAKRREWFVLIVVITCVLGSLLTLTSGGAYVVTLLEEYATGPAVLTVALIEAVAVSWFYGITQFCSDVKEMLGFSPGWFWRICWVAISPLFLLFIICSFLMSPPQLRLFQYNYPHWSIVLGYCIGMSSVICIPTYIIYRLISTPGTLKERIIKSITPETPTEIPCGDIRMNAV
Chain of human Peroxisome Proliferator-activated Receptor alpha (PPARa), PPARA (gene 5465) (Q07869 whole entry, looked up): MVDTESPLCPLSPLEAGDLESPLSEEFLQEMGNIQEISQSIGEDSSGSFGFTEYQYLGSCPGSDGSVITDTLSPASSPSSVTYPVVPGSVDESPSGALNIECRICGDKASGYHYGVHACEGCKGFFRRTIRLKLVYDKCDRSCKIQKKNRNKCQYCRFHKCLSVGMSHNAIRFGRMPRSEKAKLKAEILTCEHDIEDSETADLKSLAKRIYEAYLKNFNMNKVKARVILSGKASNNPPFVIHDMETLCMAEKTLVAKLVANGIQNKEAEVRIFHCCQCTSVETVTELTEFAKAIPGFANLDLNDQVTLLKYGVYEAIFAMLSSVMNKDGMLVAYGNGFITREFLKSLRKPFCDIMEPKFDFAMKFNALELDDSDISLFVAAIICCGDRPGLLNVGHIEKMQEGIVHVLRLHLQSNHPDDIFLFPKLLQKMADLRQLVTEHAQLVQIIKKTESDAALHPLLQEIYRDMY
Chain of Estrogen receptor beta (Homo sapiens) (Q92731 whole entry, looked up, the tested form may be a part): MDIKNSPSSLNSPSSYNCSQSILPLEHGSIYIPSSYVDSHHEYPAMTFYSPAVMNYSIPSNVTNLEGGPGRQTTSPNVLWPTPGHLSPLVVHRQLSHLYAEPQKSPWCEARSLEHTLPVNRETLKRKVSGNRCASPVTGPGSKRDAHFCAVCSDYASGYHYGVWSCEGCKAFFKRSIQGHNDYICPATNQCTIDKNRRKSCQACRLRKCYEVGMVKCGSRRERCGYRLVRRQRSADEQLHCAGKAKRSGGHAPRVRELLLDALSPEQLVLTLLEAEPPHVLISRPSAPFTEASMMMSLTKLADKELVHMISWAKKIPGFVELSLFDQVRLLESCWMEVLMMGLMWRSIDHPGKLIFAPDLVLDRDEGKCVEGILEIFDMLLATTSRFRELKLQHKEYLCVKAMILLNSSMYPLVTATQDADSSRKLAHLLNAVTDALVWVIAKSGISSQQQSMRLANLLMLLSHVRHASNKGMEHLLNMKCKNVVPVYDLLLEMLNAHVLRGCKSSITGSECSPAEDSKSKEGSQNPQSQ
Chain of PGR (gene 5241) (P06401 whole entry, looked up): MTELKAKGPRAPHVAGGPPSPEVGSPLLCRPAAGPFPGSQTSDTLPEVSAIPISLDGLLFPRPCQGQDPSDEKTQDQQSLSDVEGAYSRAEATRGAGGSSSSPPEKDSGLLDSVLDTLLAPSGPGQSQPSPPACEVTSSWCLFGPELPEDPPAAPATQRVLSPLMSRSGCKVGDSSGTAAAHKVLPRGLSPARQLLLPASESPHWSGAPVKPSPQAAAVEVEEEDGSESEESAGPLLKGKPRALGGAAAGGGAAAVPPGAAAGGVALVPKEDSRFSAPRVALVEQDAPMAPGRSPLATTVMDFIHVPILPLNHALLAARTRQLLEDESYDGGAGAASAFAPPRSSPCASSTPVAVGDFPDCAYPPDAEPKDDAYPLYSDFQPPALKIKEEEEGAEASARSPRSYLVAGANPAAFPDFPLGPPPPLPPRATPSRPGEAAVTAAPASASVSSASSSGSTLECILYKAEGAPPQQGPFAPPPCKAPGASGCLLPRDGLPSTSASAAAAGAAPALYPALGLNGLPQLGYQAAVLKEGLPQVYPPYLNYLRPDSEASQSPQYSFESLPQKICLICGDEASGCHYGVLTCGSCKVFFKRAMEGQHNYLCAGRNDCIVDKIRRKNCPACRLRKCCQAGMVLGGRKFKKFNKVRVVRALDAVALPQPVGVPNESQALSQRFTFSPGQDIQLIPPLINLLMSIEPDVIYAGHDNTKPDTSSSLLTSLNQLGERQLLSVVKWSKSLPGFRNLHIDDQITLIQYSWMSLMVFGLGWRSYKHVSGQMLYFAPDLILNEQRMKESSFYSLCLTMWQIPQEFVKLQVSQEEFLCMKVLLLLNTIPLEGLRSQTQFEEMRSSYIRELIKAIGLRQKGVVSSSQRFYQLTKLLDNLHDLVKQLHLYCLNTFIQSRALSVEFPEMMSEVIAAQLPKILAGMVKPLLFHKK
Chain of human Adenosine Transporter (Adot), SLC29A1 (gene 2030) (Q99808 whole entry, looked up): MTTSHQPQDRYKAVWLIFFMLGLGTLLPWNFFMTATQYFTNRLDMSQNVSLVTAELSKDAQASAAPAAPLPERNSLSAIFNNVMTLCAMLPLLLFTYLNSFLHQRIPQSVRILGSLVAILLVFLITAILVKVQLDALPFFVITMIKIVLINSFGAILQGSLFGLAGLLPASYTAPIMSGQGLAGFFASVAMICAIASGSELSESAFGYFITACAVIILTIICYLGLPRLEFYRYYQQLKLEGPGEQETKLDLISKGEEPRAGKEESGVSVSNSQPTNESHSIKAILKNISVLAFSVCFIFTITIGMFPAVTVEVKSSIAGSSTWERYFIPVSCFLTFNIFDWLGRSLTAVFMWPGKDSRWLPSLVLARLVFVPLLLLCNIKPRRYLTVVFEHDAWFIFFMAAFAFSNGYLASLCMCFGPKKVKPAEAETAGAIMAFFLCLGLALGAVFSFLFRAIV
Chain of human Thyroid Receptor Alpha (TRa), THRA (gene 7067) (P10827 whole entry, looked up): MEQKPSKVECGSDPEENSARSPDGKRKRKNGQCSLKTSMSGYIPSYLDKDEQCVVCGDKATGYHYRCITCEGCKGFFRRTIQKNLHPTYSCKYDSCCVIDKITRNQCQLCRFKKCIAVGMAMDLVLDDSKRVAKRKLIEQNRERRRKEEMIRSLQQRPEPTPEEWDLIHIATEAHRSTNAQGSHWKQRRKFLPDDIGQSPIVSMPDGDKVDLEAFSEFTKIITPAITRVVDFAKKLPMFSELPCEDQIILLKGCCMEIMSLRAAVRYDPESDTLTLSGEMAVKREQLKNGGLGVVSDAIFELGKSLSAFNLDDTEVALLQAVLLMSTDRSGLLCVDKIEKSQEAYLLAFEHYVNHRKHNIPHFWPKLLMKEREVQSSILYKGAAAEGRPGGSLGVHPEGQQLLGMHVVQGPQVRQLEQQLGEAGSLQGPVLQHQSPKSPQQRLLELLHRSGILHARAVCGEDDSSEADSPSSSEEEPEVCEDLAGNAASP

Consider `COc1cc(C(C)C)c2c(c1)S(=O)(=O)N(COc1cc(=O)n3cccc(OCCN4CCCCC4)c3n1)C2=O`, for which the compound was called inactive in experiment [1] and in [2].

As for `Cc1nc(-c2ccccn2)ncc1C(=O)Nn1cc(C)c2cc(F)ccc21`, the outcome in experiment [1] was inactive.

With `CCCCC(CC)C(=O)OCCOCCOCCOC(=O)C(CC)CCCC` (stereo not given), in experiment [3], the outcome was inactive.

`C=CCc1cc(S(=O)(=O)c2ccc(O)c(CC=C)c2)ccc1O`: the values for the half-maximal activity concentration (AC50) in [4], in experiment [5] and in [6] were 4.59 µM (active), 4.5 µM (active) and 25 µM (active), respectively.

In the case of `CC[C@H](C)C(=O)O[C@H]1C[C@H](O)C=C2C=C[C@H](C)[C@H](CC[C@@H](O)C[C@@H](O)CC(=O)O)[C@H]21`, the AC50 in [4] is 15.5 µM (active).

On to `CCCCCCCCCCCCCCCCOS(=O)(=O)O`, for which, in experiment [5], the half-maximal activity concentration (AC50) is 3.03 µM (active).

With `OCCOCCOCCO`, the call in experiment [7] was inactive.

For `CCCOc1ccc(S(=O)(=O)N2CCN(CC)CC2)cc1-c1nc2c(CC)n(Cc3ccccn3)nc2c(=O)[nH]1`, the result in [8] was inactive.

`Cc1ccc(S(=O)(=O)NC(=O)NN2CCCCCC2)cc1`: the compound was called inactive in [9] and in experiment [8].

In the case of `OC(CCl)CCl`, the half-maximal activity concentration (AC50) in [10] was 40.2 µM (active).

As for `CCn1nc(C)c2c1C(=O)NCC(c1ccc(O)cc1)=N2`, the call in experiment [9], in experiment [11], in experiment [6], in experiment [12], in experiment [13] and in experiment [14] was inactive.

`Cn1cc[nH]c1=S`: the outcome (in [9]; with PGR (gene 5241)) was inactive.

Take `c1ccc(C(O[C@@H]2CCCN(CCc3ccc4c(c3)OCO4)C2)c2ccccc2)cc1`: the result (in experiment [9]; with PGR (gene 5241); in [3]; in experiment [4]; in experiment [7]) was inactive. The AC50 in experiment [11] was 2.6 µM (active); in experiment [12], 0.943 µM (active); in experiment [14] it was 11.4 µM (active); in experiment [15] it was 25 µM (active).

For `O=C(O)c1cccc(C[C@@H]2COc3ccc(OCc4nc5cc(F)ccc5s4)cc3[C@@H]2O)c1`, the call in experiment [9], in experiment [10] and in experiment [15] was inactive.

As for `O=C(NO)C1(NS(=O)(=O)c2ccc(Oc3ccc(F)cc3)cc2)CCOCC1`, the compound was classed as inactive in [9]. The concentration at half-maximal activity (AC50) in the experiment with PGR (gene 5241) was 6.3 µM (active).

`CCCc1ccccc1`: the compound was classed as inactive (in [9]; with PGR (gene 5241)).

As for `CCCCCCCCCC`, the result (in [9]; with PGR (gene 5241); in [11]; in [12]; in experiment [8]) was inactive.

As to `CCCCCCCC/C=C\CCCCCCCC(=O)OC[C@@H](O)[C@H]1OC[C@H](O)[C@H]1O`, the call in experiment [9], in experiment [1] and in experiment [16] was inactive. Also, in experiment [10], the AC50 is 0.845 µM (active).

For the compound `C[C@@H](Oc1ccc(CNC(=O)c2cccnc2Oc2ccc3c(c2)OCO3)c(F)c1)C(=O)O`, the result (in experiment [9]; with PGR (gene 5241)) was inactive. For the same compound, in experiment [13], the AC50 was 13.6 µM (active).
